Compound activity as filed in PubChem BioAssay.
Most compounds without a hit are left out; they make up all but 10% or so of the library.
G9a inh: G9a (human) methyltransferase inhibition | G9a H3K9 monomethylation, AlphaScreen, 2 h | Potency, µM (doses to about 102 µM), inactives show at the highest dose activity, negative = inhibition, hits mostly inhibitors | Q96KQ7 | hit rate 8.8% among 350,000; also: potency is read from the fitted curve at half-maximal effect; % is scaled to controls: 0 for no effect and ±100 for the full control effect; nearly all actives have a fitted effect of over 75% in size
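Chemiluminescent proximity detection of H3K9 monomethylation, read after 10 min bead incubation in the dark. Reaction: 20 nM G9a, 500 nM biotin-H3K9 peptide, 20 uM SAM cofactor, 2 h, room temperature, following 15 min enzyme-compound preincubation.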
Six1-Eya2 inh: Six1/Eya2 interaction inhibition. Q15475+O00167. AlphaScreen GST-Six1/His-Eya2 binding, biochemical; active compounds read low. activity change, % (test concentration not listed). hit rate 0.56% among 360,000. AID 651725; in the data active = activity change below about -65%; inconclusive = mostly about -30% to -63%; also: % is scaled to controls: 0 for no effect and ±100 for the full control effect
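Six1/Eya2 binding was read as AlphaScreen signal after compounds were pinned into GST-Six1 plus His-tagged Eya2 (5X stock 250/500 nM) in pH 8.0 Tris/NaCl/TCEP buffer, beads added, then incubated 1 h, 37 C, dark.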
BAZ2B inh: inhibitors of human BAZ2B bromodomain. AlphaScreen BAZ2B-H3K14Ac peptide displacement. Potency, µM (titrated, usually from 114 µM), inactives show top-dose activity change, negative = inhibition, hits mostly inhibitors. hit rate 4.4% among 360,000. AID 504333; also: potency is read from the fitted curve at half-maximal effect; % is scaled to controls: 0 for no effect and ±100 for the full control effect; nearly all actives have a fitted effect of over 60% in size
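AlphaScreen displacement: compounds (up to 110uM) incubated 30 min at room temperature with a preformed 50 nM BAZ2B/50 nM biotinylated H3K14Ac peptide complex in PBS pH 7.4 with Tween-20. Donor and acceptor beads at 10 ug/mL final added, 20 min light-protected before reading.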
JMJD2A Tudor: blocks the human JMJD2A Tudor domain. O75164. AlphaScreen JMJD2A-Tudor / H3K4me3 peptide binding. Potency, µM (titrated, usually from 114 µM), without a hit: top-dose activity change, negative = inhibition, most hits filed as inhibitors. hit rate 4.4% among 390,000; also: potency is read from the fitted curve at half-maximal effect; % is scaled to controls: 0 for no effect and ±100 for the full control effect; nearly all actives have a fitted effect of over 50% in size
CtBP-E1A inh: blocks the CtBP interaction with E1A. AlphaScreen GST-E1A/His-CtBP binding, 1536-well; active compounds read low. activity change, % (concentration not given with the values). hit rate 0.49% among 340,000; in the data active = activity change below about -65%; inconclusive = mostly about -30% to -63%; also: % is scaled to controls: 0 for no effect and ±100 for the full control effect
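Steps: dispense buffer (Tris pH 8.0, NaCl 300 mM, TCEP 1 mM, BSA, Tween 20); add 5X protein mix (GST-E1A, His-CtBP, 125 nM each); pin 23 nL compound; 2 h at 37 °C, dark; add 5X beads (50 ug/mL); 1 h; read.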
HP1b chromo inh: inhibitors of HP1-beta chromodomain binding to methylated histone tails; Potency, µM (highest dose often 114 µM), for inactives: at the top dose activity change, negative = inhibition, actives largely listed as inhibitors; P83916; hit rate 0.56% among 390,000; AID 540317; AlphaScreen HP1-beta / biotin-H3K9me3 peptide binding; also: potency is read from the fitted curve at half-maximal effect; nearly all actives have a fitted effect of over 70% in size
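HP1-beta protein (50 nM final) preincubated 30 min at room temperature with biotinylated H3(1-18)K9me3 peptide (50 nM) in PBS pH 7.4, 0.01% Tween-20, then compound added for 30 min. AlphaScreen streptavidin donor/nickel chelate acceptor beads (10 ug/mL final), 30 min dark, luminescence read.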
The depositor's hits bear a star; ? = inconclusive; nt = no result shown; [ ] = remark or other dose. Unless noted, calls follow the shape of the dose curve; as a rule, active = well fitted inhibition curve with a large enough effect; inconclusive = small, poorly fitted or top-dose-only effect; inactive = no such curve, though single readings can be large or run the other way.

SMILES | G9a inh | Six1-Eya2 inh | BAZ2B inh | JMJD2A Tudor | CtBP-E1A inh | HP1b chromo inh
O=C(CCCn1ccc2cc(S(=O)(=O)N3CCCC3)ccc21)NCc1ccc(Cl)cc1 | -5%[59 µM] | nt | -18% | -17% | nt | -3%
COc1ncc2nc(CCc3ccccc3)c(=O)n(CCc3ccccc3)c2n1 | 18%[0.501 µM] | nt | nt | nt | nt | nt
Cc1ccc(Nc2nnc(SCC(=O)NCC3CCCO3)s2)cc1 (stereo not drawn) | nt | ? | nt | -16% | -24 | 28%
COc1cc(C(=O)N2CCc3c([nH]c4ccccc34)C2c2ccc(C)cc2)cc(OC)c1OC (stereo not drawn) | ? | nt | ? | ? | nt | -16%[57 µM]
CCOC(=O)C1CCCCN1Cc1cccc(OCc2ccccc2)c1 (stereo not drawn) | nt | 18 | ? | 10µM* | 33 | ?
CCc1nn2c(=O)cc(COC(=O)C(CC)c3ccccc3)nc2s1 (stereo not drawn) | 6%[59 µM] | nt | -3% | -10% | nt | 44%
COc1ccccc1N1CCN(CC(O)COc2ccc3c(c2)OCO3)CC1 (stereo not drawn) | ? | -8 | ? | ? | -1 | 28%
Cc1ccc2c(c1)N(C)/C(=C/c1cccc[n+]1CCO)S2 | 32µM* | 0 | -1% | ? | -1 | 16%
Cc1c(N)cc(S(=O)(=O)O)cc1NC(=O)c1cccc([N+](=O)[O-])c1 | nt | -12 | nt | -34% | -15 | -3%
C=CCSc1nnc(-c2cc3c(-c4ccccc4)nn(C)c3s2)n1C | 0%[59 µM] | -75* | -12% | -10% | -76* | 33%
O=c1[nH]c(=O)n(-c2ccccc2)c2c1C(C(F)(F)F)(C(F)(F)F)N=C(C1CCCCC1)N2 | 23%[59 µM] | 5 | -2% | 89µM* | -11 | 4%
COc1ccccc1-c1c(C(F)(F)F)oc2cc(OC(=O)c3ccc([N+](=O)[O-])cc3)ccc2c1=O | 25µM* | -7 | ? | ? | -9 | ?
O=c1cc(-c2ccccc2)n2c(SCc3ccc([N+](=O)[O-])cc3)nnc2[nH]1 | 3%[59 µM] | nt | -6% | -24% | nt | 21%
CCCn1c(=O)c(C(=O)Nc2ccccc2N)c(O)c2ccccc21 | nt | 3 | nt | nt | 3 | nt
NC(=O)NC(=O)C(Nc1ccc(N2CCCCC2)cc1)c1ccccc1 (stereo not drawn) | 16µM* | 4 | ? | ? | -13 | ?
CCn1c(SCC(=O)N2CCc3ccccc3C2)nc2sc(C)c(C)c2c1=O | ? | -1 | -19% | -21% | -14 | 10%
Cc1ccccc1N(C(=O)CCCC(=O)Nc1ccccn1)C(C(=O)NC1CCCC1)c1ccc(O)cc1 (stereo not drawn) | -8% | -1 | -1% | -10% | 0 | 19%
Cn1ccnc1SCC(=O)c1ccc(Cl)cc1 | 50µM* | -1 | -37% | -18% | 6 | 2%
Cc1ccc(OCC(=O)Nc2ccc3nc(SCC(=O)N4CCOCC4)sc3c2)cc1C | 9%[59 µM] | nt | -1% | 4% | nt | 65%
CCc1cc(C(=O)Nc2cc(S(=O)(=O)N(CC)CC)ccc2N2CCOCC2)sc1C | 40µM* | -1 | 4% | -17% | -6 | 13%
CCOC(=O)N1CCN(C(=S)NC(=O)c2ccc(F)c(F)c2)CC1 | 45µM* | 1 | -24% | -9% | -22 | 37%
O=C(CSc1nccn1Cc1ccccc1)NCc1ccco1 | ? | nt | ? | ? | nt | 9%[57 µM]
CCc1cc(C=NC2CCCCC2)c(O)s1 | 13µM* | -22 | -31% | -35%[57.1 µM] | -9 | -10%
CCc1nnc2c(NCc3ccccc3OC)nc3ccccc3n12 | -4%[59 µM] | nt | -18% | -17% | nt | 28%
CCN(C(=O)CN1CCN(c2ccc(O)cc2)CC1)c1c(N)n(Cc2ccccc2)c(=O)[nH]c1=O | 8.9µM* | -6 | nt | ? | -2 | -12%
SMILES | G9a inh | Six1-Eya2 inh | BAZ2B inh | JMJD2A Tudor | CtBP-E1A inh | HP1b chromo inh
CCOc1cc(NC(=O)c2ccco2)c(OCC)cc1NC(=O)Cc1ccc(OC)c(OC)c1 | 18%[59 µM] | -4 | -26% | -34% | -3 | 4%
Cc1ccc(/C=N/n2c(C3CCCCC3)n[nH]c2=S)o1 | 2µM* | 2 | -37% | 10µM* | 10 | ?
O=C(O)C1Nc2ccc(Br)cc2C2C=CCC12 (stereo not drawn) | 1.8µM* | -6 | 3.2µM* | 20µM* | nt | 18µM*
Cc1sc(-n2cccc2)c(C(C)NC(=O)Nc2cccc(C(F)(F)F)c2)c1C (stereo not drawn) | -3%[59 µM] | nt | 0% | -1% | nt | 38%
CCN(CC)C(=O)Cn1c(SCC(=O)Nc2ccc(C)c(C)c2)nc2ccccc21 | 23%[59 µM] | nt | 10% | 0% | nt | 73%
O=C1NC(c2ccccc2)C(C(=O)c2cccs2)=C1O (stereo not drawn) | ? | 1 | -36% | 25µM* | -10 | -1%
COc1ccc(C(=O)N/C(=C\c2cccc([N+](=O)[O-])c2)C(=O)Nc2cccc(C(=O)O)c2)cc1 | 2% | -1 | -3% | 1%[11.4 µM] | nt | 14%
Cc1oc(/C=N/NS(=O)(=O)c2ccccc2)cc1Br | 16µM* | 9 | -35% | -24% | 5 | 6%
O=C(/C=C/c1ccccc1)Oc1ccccc1C(=S)N1CCOCC1 | 50µM* | 24 | -30% | -30% | -8 | -2%
O=C(O)Cn1c(-c2ccccc2)nc2ccccc21 | 40µM* | 10 | -32% | 21%[11.4 µM] | 1 | -1%
CN1CCN(C(=O)c2ccc(NS(=O)(=O)c3cccc([N+](=O)[O-])c3)cc2)CC1 | 45µM* | 3 | 3% | -13% | 3 | -4%
CCOC(=O)C1(C)NC(c2ccco2)C2C(=O)N(CC)C(=O)C21 (stereo not drawn) | -4% | 7 | -17% | -9% | nt | 41%
COc1ccc(-c2ccc(SCC(=O)NCc3ccco3)nn2)cc1OC | -105% | -30 | 11% | ? | -23 | 1%
CCCn1c(/C=C/c2cc[n+](C)cc2)nc2ccccc21 | 40µM* | 5 | ? | ? | 10 | 12%
O=c1cc(O)n(-c2ccccc2F)c(=S)[nH]1 | 50µM* | -3 | -10% | -31% | -1 | -3%
O=C(CNC(=O)/C=C/c1ccco1)N=Nc1c(O)[nH]c2ccccc12 | 35µM* | -1 | 56µM* | -4% | nt | 39%
COc1cccc(NC(=O)/C=C/c2ccc([N+](=O)[O-])cc2)c1 | 7.9µM* | -18 | ? | -34% | -22 | -13%
Cc1ccc(-c2c[n+](CC(=O)Nc3cc(=O)n(C)c(=O)n3C)c3n2CCC3)cc1 | 45%[59 µM] | 7 | 11% | -11% | -7 | 14%
COc1cccc(CNS(=O)(=O)c2ccccc2Br)c1OC | nt | 5 | nt | 79µM* | 5 | 32%
Cc1ccc(NC(=O)CSc2nnc(C)c(=O)[nH]2)cc1 | 4%[59 µM] | nt | -23% | -9% | nt | 56%
